Assay outcomes from PubChem BioAssay.
ELG1 DNA repair: inhibitors of ELG1-dependent DNA repair in HEK293T cells. hit rate 2.3% among 330,000. AID 504467. HEK293T ELG1-luciferase reporter, luminescence, 16 h; DNA damage induced by 5-fluorouridine. Potency, µM (highest dose often 46.1 µM), without a hit: at the highest dose activity change, negative = inhibition, hits mostly inhibitors; also: % is scaled to controls: 0 for no effect and ±100 for the full control effect; nearly all actives have a fitted effect of over 55% in size
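Cells (2,000 per well) received 5-fluorouridine plus test compound or DMSO and were incubated 16 hr at 37 °C, 5% CO2. Luciferase activity was read by luminescence 30 min after ONE-Glo addition; signal suppression marked inhibition of damage-induced ELG1 function.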
Gal4-VP16 FLuc: Gal4-VP16 reporter inhibition counter-screen; Potency, µM (series often up to 53.6 µM), inactives show at the top dose activity, negative = inhibition, usual class: inhibitors; AID 2546; Drosophila S2 Gal4-VP16 UAS-luciferase, luminescence, 20 h; hit rate 3.5% among 310,000;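 also: Gal4-VP16 expression switched on by copper sulfate through the metallothionein promoter; % is scaled to controls: 0 for no effect and ±100 for the full control effect; nearly all actives have a fitted effect of over 50% in size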
MCF10A rerep: DNA re-replication induction in MCF 10a cells | MCF 10A DNA re-replication, Hoechst nuclear intensity, 48 h | Potency, µM (top dose mostly 46.1 µM), without a hit: at the highest dose activity, positive = re-replication, most hits filed as activators | hit rate 2.9% among 350,000 | AID 624296; also: % of control where 0% means no effect; nearly all actives have a fitted effect of over 50% in size
RORg inh: ROR gamma (mouse) transcription inhibition; P51450; Drosophila S2 Gal4-RORgamma UAS-luciferase reporter, 20 h; Potency, µM (series often up to 53.6 µM), for inactives: top-dose activity change, negative = inhibition, usual class: inhibitors; hit rate 5.4% among 310,000; also: % is scaled to controls: 0 for no effect and ±100 for the full control effect; nearly all actives have a fitted effect of over 60% in size
Target sequence (P51450 whole entry, looked up, the tested form may be a part): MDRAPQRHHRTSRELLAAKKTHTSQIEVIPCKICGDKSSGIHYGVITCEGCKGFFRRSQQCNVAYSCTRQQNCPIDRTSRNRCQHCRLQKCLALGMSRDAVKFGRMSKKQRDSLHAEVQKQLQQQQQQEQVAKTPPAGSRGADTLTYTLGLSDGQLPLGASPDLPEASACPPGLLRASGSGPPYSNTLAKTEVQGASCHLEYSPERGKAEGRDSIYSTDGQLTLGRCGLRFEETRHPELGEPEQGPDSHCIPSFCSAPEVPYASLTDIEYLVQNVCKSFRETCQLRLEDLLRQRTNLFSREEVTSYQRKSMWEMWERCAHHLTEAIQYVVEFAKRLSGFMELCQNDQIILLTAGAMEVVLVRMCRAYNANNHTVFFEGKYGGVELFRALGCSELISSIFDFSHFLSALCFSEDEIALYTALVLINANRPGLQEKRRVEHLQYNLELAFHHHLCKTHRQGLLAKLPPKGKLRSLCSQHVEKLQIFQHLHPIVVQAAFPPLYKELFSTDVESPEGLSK
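Drosophila Schneider cells stably carrying a metallothionein-driven Gal4 DBD–ROR gamma fusion and a UAS-Photinus luciferase reporter were exposed to compound for 1 hr, then induced with copper sulfate (700 uM final) for 20 hr at ambient temperature before luminescence reading.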
SW480 rereplic: DNA re-replication induction in SW480 cells; SW480 DNA re-replication, Hoechst DNA content imaging, 48 h; Potency, µM (highest dose often 46.1 µM), for the others: at the highest dose re-replication activation, hits mostly activators; hit rate 1.8% among 340,000; AID 624297; also: % of control where 0% means no effect; nearly all actives have a fitted effect of over 55% in size
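Compounds, transferred as 23 nL by pin tool, were incubated with cells for 48 hr; DNA content per nucleus was then quantified by Hoechst staining and fluorescence plate imaging.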
* = called active by the depositor; [ ] = dose if it differs, or a comment. Sampled rows, rich in hits. Any-hit rate of the full collection: about 10%. Calls follow the shape of the dose curve; as a rule, active = well fitted curve in the direction sought with a large enough effect; inconclusive = small, poorly fitted or top-dose-only effect, or another doubt; inactive = no such curve, though single readings can be large; an effect the other way counts as inactive or inconclusive. Potency is read from the fitted curve at half-maximal effect.

Screening O=C(Cc1noc2ccccc12)NNC(=S)Nc1ccccc1 returned ELG1 DNA repair 1%, Gal4-VP16 FLuc -7%, MCF10A rerep -3%, RORg inh inconclusive and SW480 rereplic -7%.
For O=C(c1ccccc1-c1ccccc1)N1CCN(c2ccccn2)CC1 the results were ELG1 DNA repair -9%, Gal4-VP16 FLuc -7%, MCF10A rerep 7.3µM*, RORg inh 22% and SW480 rereplic 7.3µM*.
`Cc1cc(SCC(=O)NCCCN2CCCC2=O)nc2ccccc12` gave ELG1 DNA repair inconclusive, MCF10A rerep -20% and SW480 rereplic 14%.
Screening O=C(Nc1nnc(SCC(=O)N2CCOCC2)s1)c1ccccc1Cl returned ELG1 DNA repair inconclusive, Gal4-VP16 FLuc 6.3µM*, MCF10A rerep -4%, RORg inh 10µM* and SW480 rereplic 3%.
For CC(=O)c1cccc(NC(=S)NC(=O)c2ccccc2)c1 the results were ELG1 DNA repair inconclusive, Gal4-VP16 FLuc inconclusive, MCF10A rerep -7%, RORg inh 8.9µM* and SW480 rereplic 2%.
For COC(=O)c1cccc(NC(=O)NC(=O)c2ccc(Cl)cc2)c1 the results were ELG1 DNA repair inconclusive, Gal4-VP16 FLuc 0%, MCF10A rerep 6%, RORg inh -44% and SW480 rereplic 18µM*.
`CCCCNC(=S)N(Cc1ccco1)Cc1cc2cc3c(cc2[nH]c1=O)OCCO3` gave ELG1 DNA repair 15µM*, Gal4-VP16 FLuc -9%, MCF10A rerep 1%, RORg inh inconclusive and SW480 rereplic 8%.
COc1ccccc1NC(=O)CCCn1c(=S)[nH]c2ccccc2c1=O was read as ELG1 DNA repair inconclusive, Gal4-VP16 FLuc inconclusive, MCF10A rerep 19%, RORg inh 10µM* and SW480 rereplic 10%.
Screening Cn1nnnc1SCC(=O)Nc1ccc2c(c1)OCO2 returned ELG1 DNA repair inconclusive, Gal4-VP16 FLuc -20%, MCF10A rerep -1%, RORg inh 8% and SW480 rereplic -2%.
For Cn1c(CN2CCOCC2)nnc1SCC(=O)Nc1ccc([N+](=O)[O-])cc1O the results were ELG1 DNA repair 13µM*, Gal4-VP16 FLuc inconclusive, MCF10A rerep inconclusive, RORg inh 32% and SW480 rereplic 10%.
Screening COc1ccc2nc(SCC(=O)NC3CCCC3)c(C)cc2c1 returned ELG1 DNA repair -20%, Gal4-VP16 FLuc 9%, MCF10A rerep 8.2µM*, RORg inh -5% and SW480 rereplic inconclusive.
CC(=O)c1cccc(Nc2nc(-c3cccc([N+](=O)[O-])c3)cs2)c1 was read as ELG1 DNA repair inconclusive, Gal4-VP16 FLuc -10%[0.365 µM], MCF10A rerep inconclusive, RORg inh 40% and SW480 rereplic -4%.
Screening Clc1ccccc1/C=C/c1nc(-c2cccnc2)no1 returned ELG1 DNA repair inconclusive, Gal4-VP16 FLuc 0%, MCF10A rerep 1%, RORg inh 2µM* and SW480 rereplic -15%.
For Brc1ccc(/C=C/C=N/Nc2nc3ccccc3s2)cc1 the results were ELG1 DNA repair inconclusive, Gal4-VP16 FLuc -3%, MCF10A rerep 7%, RORg inh 28% and SW480 rereplic inconclusive.
CCN(CC)S(=O)(=O)c1ccc(NC(=S)NC(=O)C(C)C)cc1 was read as ELG1 DNA repair 3%, Gal4-VP16 FLuc inconclusive, MCF10A rerep -10%, RORg inh 13µM* and SW480 rereplic -9%.
For O=C(CSc1ncccc1C(=O)O)c1cccc(C(F)(F)F)c1 the results were ELG1 DNA repair inconclusive, Gal4-VP16 FLuc 2%, MCF10A rerep -1%, RORg inh 7% and SW480 rereplic 2%.
`CC(C)CN(C(=O)CN1CCc2ccccc21)c1c(N)n(CC(C)C)c(=O)[nH]c1=O` gave ELG1 DNA repair -4%, Gal4-VP16 FLuc 0%, MCF10A rerep 2%, RORg inh -1% and SW480 rereplic 1%.
Screening Cc1ccc(N=Nc2c(N)[nH]n3c(=O)cc(C)nc23)cc1 returned ELG1 DNA repair 11%, Gal4-VP16 FLuc -24%, MCF10A rerep inconclusive, RORg inh 10µM* and SW480 rereplic -15%.
For Cc1ccc(-c2n[nH]c(=S)n2/N=C/C=C/c2ccccc2[N+](=O)[O-])cc1 the results were ELG1 DNA repair 0%, Gal4-VP16 FLuc -24%, MCF10A rerep inconclusive, RORg inh 4.5µM* and SW480 rereplic -2%.
For CC1(OC(=O)CCc2ccccc2)C(=O)C=C2C=C(C3CC3)OC=C2C1=O (centres undefined) the results were Gal4-VP16 FLuc -7% and RORg inh 14%.
CCS(=O)(=O)Nc1ccc(-c2nc3cccnc3s2)cc1 was read as ELG1 DNA repair inconclusive, Gal4-VP16 FLuc -25%, MCF10A rerep 27%, RORg inh inconclusive and SW480 rereplic -7%.
Screening CCc1noc(C)c1C(=O)N(Cc1ccccc1)c1c(N)n(CCOC)c(=O)[nH]c1=O returned ELG1 DNA repair -1%, MCF10A rerep 1% and SW480 rereplic 0%.
`CN1CC(=O)N(CC(=O)Nc2ccc(OCc3ccccc3)cc2)C1=O` gave ELG1 DNA repair inconclusive, MCF10A rerep 6% and SW480 rereplic 1%.
`Cc1ccc(S(=O)(=O)NNC(=S)Nc2cccc(C)c2C)cc1` gave ELG1 DNA repair -3%, Gal4-VP16 FLuc inconclusive, MCF10A rerep -2%, RORg inh 5µM* and SW480 rereplic -11%.
Screening Cc1cc(NC(=O)CCCN2C(=O)c3cccnc3C2=O)ccc1Br returned ELG1 DNA repair -18%, Gal4-VP16 FLuc -2%, MCF10A rerep -1%, RORg inh 6% and SW480 rereplic -7%.
For COc1ccc(NC(=O)C(=O)NCC(c2ccco2)N2CCc3ccccc32)cc1 (centres undefined) the results were ELG1 DNA repair 12%, MCF10A rerep 22% and SW480 rereplic inconclusive.
`O=S(=O)(Nc1cccc2ncccc12)c1cccs1` gave ELG1 DNA repair 4.1µM*, Gal4-VP16 FLuc 1%[0.365 µM], MCF10A rerep 16µM*, RORg inh 2.2µM* and SW480 rereplic 6.5µM*.
